The values below come from PubChem BioAssay (NCI).

The panel holds about 83,000 compounds, 20% with a hit somewhere; the sample as a whole holds those more often.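 A percent growth of 40 corresponds to 60% growth inhibition; 0 means no net growth; -100 means all cells died. Active threshold: below 10.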 A number with no mark means an inactive call. The source made the active and inactive calls.

Holding throughout (assay): NCI-60 one-dose screen, 48 h (100 = growth as untreated, 0 = no growth, -100 = all killed)
In one experiment the test system is T-47D breast. The conditions noted are these: 10 µM.
A further experiment relates to BT-549 breast. The note with it: 10 µM.
Another experiment concerns MDA-MB-435 melanoma. The note with it: 10 µM.
A further experiment has as its system SW-620 colon. The note with it: 10 µM.
The next experiment deals with MCF7 breast. The note with it: 10 µM unless noted.
For another experiment, the system named is HCT-116 colon. The conditions noted are these: 10 µM.
The subject of the next experiment is HCC-2998 colon. The note with it: 10 µM.
For the next experiment, the system named is KM12 colon. The note with it: 10 µM.

In the case of `CCOC(=O)C1=C(Nc2ccc(Br)cc2)C(=O)N(CC)C1`, the growth in the experiment with T-47D breast is 107%; in the experiment with BT-549 breast, 86.9%; in the experiment on MDA-MB-435 melanoma, 101%; in the experiment on SW-620 colon, 100%; with MCF7 breast, 105%; in the experiment with HCT-116 colon, 95.9%. Further, the growth in the experiment on HCC-2998 colon and in the experiment on KM12 colon was 101% each time.

In the case of `O=C1OC(c2ccc(F)cc2)CC1CN1CCOCC1` (centres undefined), the growth was 93.6% with T-47D breast; 95.5% in the experiment on BT-549 breast; 109% in the experiment with MDA-MB-435 melanoma; 102% in the experiment on SW-620 colon; 97.6% in the experiment with MCF7 breast; 92.5% in the experiment with HCT-116 colon. Besides, the growth in the experiment with HCC-2998 colon was 98.8%; with KM12 colon, 102%.

In the case of `COc1ccc(NC(=O)CCl)cc1`, the growth in the experiment on T-47D breast was 62.7%; in the experiment on BT-549 breast it was 66.3%; in the experiment with MDA-MB-435 melanoma it was 87%; with SW-620 colon, 98.3%; in the experiment on MCF7 breast it was 64.4%; in the experiment with HCT-116 colon, 53.5%. Besides, the growth in the experiment with HCC-2998 colon was 99.6%; with KM12 colon, 85.5%.

As to `CC(C)=CC(=O)OC(=O)C=C(C)C`, the growth in the experiment on T-47D breast is 105%; in the experiment on BT-549 breast, 105%; with MDA-MB-435 melanoma, 107%; in the experiment on SW-620 colon, 110%; with MCF7 breast, 94.7%; in the experiment on HCT-116 colon, 109%. The growth was 117% in the experiment on HCC-2998 colon and 102% in the experiment with KM12 colon.

Consider `CCOC(=O)c1ccc(NC(=S)P(=O)(c2ccccc2)c2ccccc2)cc1`, for which the growth with T-47D breast is 109%; in the experiment with BT-549 breast, 101%; with MDA-MB-435 melanoma, 91.1%; in the experiment on SW-620 colon, 102%; in the experiment on MCF7 breast, 100%; with HCT-116 colon it was 91.7%. In addition, the growth with HCC-2998 colon was 108%; in the experiment on KM12 colon, 96.2%.

On to `CC(C)OC(=O)c1cc(NC(=S)OC(C)C)ccc1Cl`, for which the growth is 58.3% in the experiment on T-47D breast; 180% with BT-549 breast; 97% in the experiment with MDA-MB-435 melanoma; 91.4% in the experiment with SW-620 colon; 95.1% with MCF7 breast; 72.2% with HCT-116 colon. Moreover, the growth with HCC-2998 colon was 160%; with KM12 colon, 59.5%.

For the molecule `O=C(CN1CCNCC1)N1CCOCC1`, the growth was 102% with T-47D breast; 113% with BT-549 breast; 109% in the experiment with MDA-MB-435 melanoma; 108% in the experiment on SW-620 colon; 97.8% in the experiment with MCF7 breast; 103% in the experiment on HCT-116 colon. For the same molecule, the growth with HCC-2998 colon and in the experiment on KM12 colon was 108% throughout.

As to `CC1CCC2C(C)(C)C3CC12CC1OC13C` (centres undefined), the growth in the experiment on T-47D breast was 99.3%; in the experiment on BT-549 breast, 107%; in the experiment on MDA-MB-435 melanoma it was 107%; with SW-620 colon it was 98.8%; in the experiment on MCF7 breast, 102%; with HCT-116 colon, 101%. In addition, the results for the growth in the experiment on HCC-2998 colon and with KM12 colon were 127% and 111%, respectively.

As for `CC(=O)c1ccc(C)c(N)c1`, the growth in the experiment on T-47D breast was 99.8%; in the experiment with BT-549 breast it was 94.7%; in the experiment on MDA-MB-435 melanoma, 114%; in the experiment with SW-620 colon, 101%; in the experiment on MCF7 breast, 97.1%; with HCT-116 colon, 94.2%. Also, the values for the growth with HCC-2998 colon and in the experiment with KM12 colon were 108% and 97%, respectively.

As for `CCCCCCCO`, the growth with T-47D breast is 104%; with BT-549 breast, 103%; with MDA-MB-435 melanoma, 114%; in the experiment on SW-620 colon, 95%; in the experiment on MCF7 breast, 88.8%; in the experiment on HCT-116 colon it was 102%. The figures for the growth in the experiment on HCC-2998 colon and in the experiment on KM12 colon were 107% and 112%, respectively.

Regarding `O=C(O)COCC(=O)O`, the growth with T-47D breast was 129%; in the experiment with BT-549 breast, 122%; with MDA-MB-435 melanoma, 109%; with SW-620 colon it was 102%; in the experiment with MCF7 breast it was 100%; in the experiment on HCT-116 colon, 108%. The growth in the experiment with HCC-2998 colon is 114%; with KM12 colon, 96.4%.

`CN(C)c1ccc2nc3ccc(=N)cc-3sc2c1`: the growth with T-47D breast is 19.1%; with BT-549 breast, 51.6%; in the experiment on MDA-MB-435 melanoma, -59.8% (active); with SW-620 colon, 23.5%; in the experiment on MCF7 breast, 23.9%; with HCT-116 colon, 16.7%. The growth in the experiment with HCC-2998 colon is 67.4%; with KM12 colon, 38%.

As for `O=S(=O)(O)CC(O)CN1CCN(CCO)CC1` (centres undefined), the growth was 108% in the experiment on T-47D breast; 99.3% with BT-549 breast; 113% with MDA-MB-435 melanoma; 105% in the experiment with SW-620 colon; 96% in the experiment on MCF7 breast; 101% with HCT-116 colon. Further, the growth was 89.4% in the experiment with HCC-2998 colon and 107% with KM12 colon.

For the molecule `CCOC(=O)C(C#N)Cc1ccccc1` (centres undefined), the growth was 107% in the experiment on T-47D breast; 117% in the experiment with BT-549 breast; 109% with MDA-MB-435 melanoma; 117% with SW-620 colon; 103% with MCF7 breast; 112% in the experiment on HCT-116 colon. Further, the growth in the experiment with HCC-2998 colon is 118%; in the experiment on KM12 colon, 133%.

Regarding `O=C1Cc2cc(O)ccc2O1`, the growth with T-47D breast was 101%; with BT-549 breast it was 109%; with MDA-MB-435 melanoma it was 105%; with SW-620 colon it was 113%; in the experiment with MCF7 breast, 101%; in the experiment with HCT-116 colon, 101%. The growth with HCC-2998 colon was 105%; with KM12 colon, 112%.

In the case of `CC(=O)OCC(=O)[C@@]1(O)CC[C@H]2[C@@H]3CC[C@@H]4C[C@H](O)CC[C@]4(C)[C@H]3C(=O)C[C@@]21C`, the growth with T-47D breast is 108%; with BT-549 breast, 102%; in the experiment on MDA-MB-435 melanoma, 103%; in the experiment on SW-620 colon, 103%; with MCF7 breast it was 108%; in the experiment with HCT-116 colon, 99.9%. Moreover, the figures for the growth in the experiment on HCC-2998 colon and in the experiment with KM12 colon were 97.5% and 112%, respectively.

Consider `O=C(O)/C=C/C(=O)NCc1ccccc1`, for which the growth in the experiment with T-47D breast was 98.5%; in the experiment with BT-549 breast it was 104%; in the experiment on MDA-MB-435 melanoma, 101%; in the experiment on SW-620 colon, 109%; with MCF7 breast, 91.9%; in the experiment with HCT-116 colon, 106%. Also, the growth with HCC-2998 colon was 95.7%; in the experiment on KM12 colon it was 104%.

As for `S=C1CCCCCN1`, the growth in the experiment on T-47D breast was 100%; in the experiment with BT-549 breast, 103%; in the experiment on MDA-MB-435 melanoma it was 104%; with SW-620 colon it was 107%; in the experiment with MCF7 breast it was 99.4%; in the experiment with HCT-116 colon, 102%. Besides, the growth with HCC-2998 colon was 112%; in the experiment with KM12 colon, 105%.
